Results from the supplement of paper PMC11732987, “Enantioselective OTUD7B fragment discovery through chemoproteomics screening and high-throughput optimisation” (Communications Chemistry, 2025).

What was measured:
Assay in all cases: log2 ratio of Biotin-Ahx-Ub-VS probe labelling (fragment/DMSO); higher = less target engagement (more negative = stronger competition), active = hit call of the paper (q ≤ 0.05, log2 ratio ≤ -1)
Details in all cases: compound concentration: 200 uM; treatment time: 3 h
[1] = molecular target: T1, USP42 (UniProt Q9H9J4)
T1 sequence (whole entry): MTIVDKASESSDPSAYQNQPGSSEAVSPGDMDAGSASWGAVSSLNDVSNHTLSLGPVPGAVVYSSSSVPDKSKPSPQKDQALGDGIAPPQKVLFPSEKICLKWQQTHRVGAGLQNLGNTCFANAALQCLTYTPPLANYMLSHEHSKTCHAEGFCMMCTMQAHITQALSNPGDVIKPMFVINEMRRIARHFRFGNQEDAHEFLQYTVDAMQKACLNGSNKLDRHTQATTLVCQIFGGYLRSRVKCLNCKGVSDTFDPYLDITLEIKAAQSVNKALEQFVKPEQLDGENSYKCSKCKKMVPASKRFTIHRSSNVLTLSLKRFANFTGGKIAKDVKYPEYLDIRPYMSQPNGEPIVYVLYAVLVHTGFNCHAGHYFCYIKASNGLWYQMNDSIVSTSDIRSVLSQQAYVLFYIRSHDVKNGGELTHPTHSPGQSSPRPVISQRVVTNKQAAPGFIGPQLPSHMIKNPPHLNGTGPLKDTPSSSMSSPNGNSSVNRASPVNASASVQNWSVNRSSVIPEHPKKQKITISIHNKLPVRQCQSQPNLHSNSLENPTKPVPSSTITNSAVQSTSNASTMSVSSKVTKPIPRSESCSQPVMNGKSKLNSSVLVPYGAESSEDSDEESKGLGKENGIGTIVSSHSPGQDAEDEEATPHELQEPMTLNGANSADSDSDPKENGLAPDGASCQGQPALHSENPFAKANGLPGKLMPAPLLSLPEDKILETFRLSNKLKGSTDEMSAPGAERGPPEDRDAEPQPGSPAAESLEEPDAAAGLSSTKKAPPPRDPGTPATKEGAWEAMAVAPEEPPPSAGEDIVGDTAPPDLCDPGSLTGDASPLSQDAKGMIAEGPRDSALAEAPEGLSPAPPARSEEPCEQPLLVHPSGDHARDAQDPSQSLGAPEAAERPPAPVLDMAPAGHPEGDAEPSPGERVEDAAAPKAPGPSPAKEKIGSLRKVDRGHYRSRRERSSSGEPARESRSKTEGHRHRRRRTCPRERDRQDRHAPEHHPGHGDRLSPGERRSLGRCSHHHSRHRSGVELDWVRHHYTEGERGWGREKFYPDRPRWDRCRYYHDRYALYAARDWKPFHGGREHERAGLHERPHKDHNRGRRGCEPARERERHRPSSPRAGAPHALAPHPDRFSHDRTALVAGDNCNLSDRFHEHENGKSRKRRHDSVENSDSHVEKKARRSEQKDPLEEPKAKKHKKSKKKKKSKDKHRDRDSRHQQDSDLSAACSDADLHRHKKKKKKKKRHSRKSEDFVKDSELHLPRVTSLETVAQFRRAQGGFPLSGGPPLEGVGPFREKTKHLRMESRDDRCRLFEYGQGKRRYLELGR
Outline: (§1)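 Labelled DUBs from HEK293T lysate were NeutrAvidin-enriched, digested with LysC and trypsin, and run by diaPASEF LC-MS/MS. Before that, each 495 µg sample in Tris/CHAPS/IGEPAL buffer with protease inhibitors was treated in triplicate with fragment at 200 µM or vehicle for 3 h, then with Biotin-Ahx-Ub-VS at 0.5 µM final for 1 h. Values are average log2 ratios of fragment over vehicle by unpaired t-test, based on global-median-normalised Spectronaut label-free quantities from proteins with ≥2 unique peptides.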

[2] = molecular target: USP46 (UniProt P62068)
Chain of USP46 (P62068 whole entry): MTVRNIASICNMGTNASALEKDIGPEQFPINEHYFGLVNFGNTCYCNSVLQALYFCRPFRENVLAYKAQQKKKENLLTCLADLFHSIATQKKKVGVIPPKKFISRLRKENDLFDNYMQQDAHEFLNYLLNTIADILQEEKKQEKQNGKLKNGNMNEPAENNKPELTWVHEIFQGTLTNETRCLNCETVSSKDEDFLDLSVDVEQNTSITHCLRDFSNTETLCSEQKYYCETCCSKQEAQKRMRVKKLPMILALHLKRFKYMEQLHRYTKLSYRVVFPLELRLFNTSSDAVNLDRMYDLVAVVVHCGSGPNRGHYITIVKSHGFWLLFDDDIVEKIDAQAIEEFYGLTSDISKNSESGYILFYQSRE
Outline: as §1

[3] = molecular target: T2, USP47 (UniProt Q96K76)
T2 sequence (whole entry): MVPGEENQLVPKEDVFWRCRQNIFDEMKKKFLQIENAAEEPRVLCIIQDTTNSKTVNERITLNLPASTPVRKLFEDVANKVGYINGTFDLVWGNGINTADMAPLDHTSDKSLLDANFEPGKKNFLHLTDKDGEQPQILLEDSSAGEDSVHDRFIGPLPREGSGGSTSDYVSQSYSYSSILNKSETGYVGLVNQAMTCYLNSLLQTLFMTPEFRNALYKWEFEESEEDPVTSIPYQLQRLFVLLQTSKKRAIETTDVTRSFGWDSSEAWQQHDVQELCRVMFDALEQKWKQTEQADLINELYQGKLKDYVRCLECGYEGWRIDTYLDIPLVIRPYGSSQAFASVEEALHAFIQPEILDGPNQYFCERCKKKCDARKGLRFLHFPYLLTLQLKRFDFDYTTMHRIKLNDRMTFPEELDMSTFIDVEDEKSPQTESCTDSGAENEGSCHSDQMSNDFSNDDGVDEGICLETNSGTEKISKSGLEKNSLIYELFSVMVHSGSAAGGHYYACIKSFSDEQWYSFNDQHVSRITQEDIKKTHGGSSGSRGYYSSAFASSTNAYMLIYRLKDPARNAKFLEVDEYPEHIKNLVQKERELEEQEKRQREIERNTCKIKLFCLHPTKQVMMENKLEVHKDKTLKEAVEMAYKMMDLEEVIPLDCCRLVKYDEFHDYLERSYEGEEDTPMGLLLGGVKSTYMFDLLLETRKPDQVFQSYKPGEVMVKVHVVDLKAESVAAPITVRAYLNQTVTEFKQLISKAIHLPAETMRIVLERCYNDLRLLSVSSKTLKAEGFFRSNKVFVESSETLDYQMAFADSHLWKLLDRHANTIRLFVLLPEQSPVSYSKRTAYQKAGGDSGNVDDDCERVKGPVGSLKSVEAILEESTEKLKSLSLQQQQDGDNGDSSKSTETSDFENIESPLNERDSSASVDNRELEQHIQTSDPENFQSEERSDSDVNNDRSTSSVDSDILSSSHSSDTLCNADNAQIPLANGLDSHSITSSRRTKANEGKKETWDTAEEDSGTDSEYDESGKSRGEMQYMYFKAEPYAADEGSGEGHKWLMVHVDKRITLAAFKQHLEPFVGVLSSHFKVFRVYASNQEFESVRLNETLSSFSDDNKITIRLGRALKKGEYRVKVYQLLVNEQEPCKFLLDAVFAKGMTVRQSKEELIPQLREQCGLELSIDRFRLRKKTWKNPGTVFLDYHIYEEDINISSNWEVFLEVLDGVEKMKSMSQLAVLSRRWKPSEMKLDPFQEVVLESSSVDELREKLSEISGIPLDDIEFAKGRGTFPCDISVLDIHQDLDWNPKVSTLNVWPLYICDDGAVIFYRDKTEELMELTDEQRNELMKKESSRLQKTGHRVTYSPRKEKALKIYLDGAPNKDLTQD
Outline: as §1

[4] = molecular target: T3, USP48 (UniProt Q86UV5)
T3 sequence (whole entry): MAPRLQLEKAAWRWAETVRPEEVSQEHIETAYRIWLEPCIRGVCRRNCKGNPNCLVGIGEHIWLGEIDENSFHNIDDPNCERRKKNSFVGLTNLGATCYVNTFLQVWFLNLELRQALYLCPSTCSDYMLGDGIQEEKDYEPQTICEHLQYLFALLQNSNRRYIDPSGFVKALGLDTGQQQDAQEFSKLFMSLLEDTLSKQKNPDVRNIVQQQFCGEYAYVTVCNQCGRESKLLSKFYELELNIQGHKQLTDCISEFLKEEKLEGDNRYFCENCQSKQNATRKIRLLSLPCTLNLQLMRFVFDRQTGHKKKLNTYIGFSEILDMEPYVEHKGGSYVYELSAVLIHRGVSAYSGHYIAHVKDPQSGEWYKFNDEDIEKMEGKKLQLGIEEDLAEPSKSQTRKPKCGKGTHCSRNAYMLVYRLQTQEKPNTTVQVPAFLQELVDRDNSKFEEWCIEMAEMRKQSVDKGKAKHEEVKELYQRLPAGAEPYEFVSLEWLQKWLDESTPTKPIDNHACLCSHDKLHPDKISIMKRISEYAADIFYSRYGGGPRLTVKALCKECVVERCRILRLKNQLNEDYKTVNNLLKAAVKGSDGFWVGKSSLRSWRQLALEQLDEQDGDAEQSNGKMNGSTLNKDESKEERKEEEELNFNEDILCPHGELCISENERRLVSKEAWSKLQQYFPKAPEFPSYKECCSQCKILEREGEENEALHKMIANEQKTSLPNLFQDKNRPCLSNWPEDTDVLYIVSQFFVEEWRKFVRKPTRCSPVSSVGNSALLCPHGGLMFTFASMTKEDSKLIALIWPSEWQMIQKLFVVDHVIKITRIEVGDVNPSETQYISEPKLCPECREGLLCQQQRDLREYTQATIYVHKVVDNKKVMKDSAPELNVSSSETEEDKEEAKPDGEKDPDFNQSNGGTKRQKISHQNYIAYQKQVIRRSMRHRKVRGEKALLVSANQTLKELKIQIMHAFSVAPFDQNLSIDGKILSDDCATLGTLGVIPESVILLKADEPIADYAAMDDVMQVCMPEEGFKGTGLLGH
Outline: as §1

[5] = molecular target: T4, USP5 (UniProt P45974)
T4 sequence (whole entry): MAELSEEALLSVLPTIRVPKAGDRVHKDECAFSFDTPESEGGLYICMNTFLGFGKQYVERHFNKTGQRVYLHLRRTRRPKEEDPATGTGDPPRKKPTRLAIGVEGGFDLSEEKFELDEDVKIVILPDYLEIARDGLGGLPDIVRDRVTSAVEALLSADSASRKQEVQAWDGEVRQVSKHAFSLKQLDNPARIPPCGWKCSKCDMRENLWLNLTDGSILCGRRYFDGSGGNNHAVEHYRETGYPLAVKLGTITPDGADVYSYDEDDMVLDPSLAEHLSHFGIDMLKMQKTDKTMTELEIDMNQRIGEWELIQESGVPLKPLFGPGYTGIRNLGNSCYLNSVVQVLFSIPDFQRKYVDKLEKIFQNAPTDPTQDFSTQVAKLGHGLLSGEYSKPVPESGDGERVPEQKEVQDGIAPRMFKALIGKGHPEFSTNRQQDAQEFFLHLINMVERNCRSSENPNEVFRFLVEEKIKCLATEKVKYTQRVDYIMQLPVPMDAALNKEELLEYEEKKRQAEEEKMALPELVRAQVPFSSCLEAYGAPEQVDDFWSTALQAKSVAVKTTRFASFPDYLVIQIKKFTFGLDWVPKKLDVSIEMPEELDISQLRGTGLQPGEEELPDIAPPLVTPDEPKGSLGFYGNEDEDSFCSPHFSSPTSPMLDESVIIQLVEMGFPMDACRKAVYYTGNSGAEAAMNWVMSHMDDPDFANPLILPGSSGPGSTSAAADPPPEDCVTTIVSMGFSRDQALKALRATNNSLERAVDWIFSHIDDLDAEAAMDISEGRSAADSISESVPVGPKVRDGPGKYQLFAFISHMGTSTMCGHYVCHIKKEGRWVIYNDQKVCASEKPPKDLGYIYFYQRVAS
Outline: as §1

[6] = molecular target: USP54 (UniProt Q70EL1)
Outline: as §1

[7] = molecular target: USP7 (UniProt Q93009)
Chain of USP7 (Q93009 whole entry, looked up): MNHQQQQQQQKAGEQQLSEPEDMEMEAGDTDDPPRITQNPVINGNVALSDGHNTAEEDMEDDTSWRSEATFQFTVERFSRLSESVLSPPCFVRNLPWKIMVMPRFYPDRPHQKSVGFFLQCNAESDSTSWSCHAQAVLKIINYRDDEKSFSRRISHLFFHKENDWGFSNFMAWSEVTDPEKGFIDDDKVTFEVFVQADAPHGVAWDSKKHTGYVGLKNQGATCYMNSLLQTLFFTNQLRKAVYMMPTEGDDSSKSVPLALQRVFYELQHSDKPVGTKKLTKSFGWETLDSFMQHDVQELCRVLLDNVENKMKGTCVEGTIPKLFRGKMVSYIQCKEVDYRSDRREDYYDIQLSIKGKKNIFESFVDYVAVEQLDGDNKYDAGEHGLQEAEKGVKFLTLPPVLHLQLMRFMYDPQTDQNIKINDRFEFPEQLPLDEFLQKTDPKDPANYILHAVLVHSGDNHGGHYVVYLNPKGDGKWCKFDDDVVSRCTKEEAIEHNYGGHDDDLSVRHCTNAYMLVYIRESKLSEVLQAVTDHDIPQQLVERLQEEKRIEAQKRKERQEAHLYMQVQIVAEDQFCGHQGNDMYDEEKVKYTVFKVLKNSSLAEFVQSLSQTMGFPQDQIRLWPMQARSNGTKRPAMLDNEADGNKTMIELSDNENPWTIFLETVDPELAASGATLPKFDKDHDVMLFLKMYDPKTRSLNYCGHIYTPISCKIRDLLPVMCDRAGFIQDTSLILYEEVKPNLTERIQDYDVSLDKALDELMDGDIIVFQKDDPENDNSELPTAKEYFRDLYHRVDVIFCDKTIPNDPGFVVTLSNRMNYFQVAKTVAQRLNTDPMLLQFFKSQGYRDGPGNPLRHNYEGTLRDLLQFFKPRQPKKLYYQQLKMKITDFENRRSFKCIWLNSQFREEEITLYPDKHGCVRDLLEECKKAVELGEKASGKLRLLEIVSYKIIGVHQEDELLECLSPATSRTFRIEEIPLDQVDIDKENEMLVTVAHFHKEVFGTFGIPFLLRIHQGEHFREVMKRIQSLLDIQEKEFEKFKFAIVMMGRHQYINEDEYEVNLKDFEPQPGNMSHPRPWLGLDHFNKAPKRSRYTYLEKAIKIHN
Outline: as §1

[8] = molecular target: T5, USP8 (UniProt P40818)
T5 sequence (whole entry): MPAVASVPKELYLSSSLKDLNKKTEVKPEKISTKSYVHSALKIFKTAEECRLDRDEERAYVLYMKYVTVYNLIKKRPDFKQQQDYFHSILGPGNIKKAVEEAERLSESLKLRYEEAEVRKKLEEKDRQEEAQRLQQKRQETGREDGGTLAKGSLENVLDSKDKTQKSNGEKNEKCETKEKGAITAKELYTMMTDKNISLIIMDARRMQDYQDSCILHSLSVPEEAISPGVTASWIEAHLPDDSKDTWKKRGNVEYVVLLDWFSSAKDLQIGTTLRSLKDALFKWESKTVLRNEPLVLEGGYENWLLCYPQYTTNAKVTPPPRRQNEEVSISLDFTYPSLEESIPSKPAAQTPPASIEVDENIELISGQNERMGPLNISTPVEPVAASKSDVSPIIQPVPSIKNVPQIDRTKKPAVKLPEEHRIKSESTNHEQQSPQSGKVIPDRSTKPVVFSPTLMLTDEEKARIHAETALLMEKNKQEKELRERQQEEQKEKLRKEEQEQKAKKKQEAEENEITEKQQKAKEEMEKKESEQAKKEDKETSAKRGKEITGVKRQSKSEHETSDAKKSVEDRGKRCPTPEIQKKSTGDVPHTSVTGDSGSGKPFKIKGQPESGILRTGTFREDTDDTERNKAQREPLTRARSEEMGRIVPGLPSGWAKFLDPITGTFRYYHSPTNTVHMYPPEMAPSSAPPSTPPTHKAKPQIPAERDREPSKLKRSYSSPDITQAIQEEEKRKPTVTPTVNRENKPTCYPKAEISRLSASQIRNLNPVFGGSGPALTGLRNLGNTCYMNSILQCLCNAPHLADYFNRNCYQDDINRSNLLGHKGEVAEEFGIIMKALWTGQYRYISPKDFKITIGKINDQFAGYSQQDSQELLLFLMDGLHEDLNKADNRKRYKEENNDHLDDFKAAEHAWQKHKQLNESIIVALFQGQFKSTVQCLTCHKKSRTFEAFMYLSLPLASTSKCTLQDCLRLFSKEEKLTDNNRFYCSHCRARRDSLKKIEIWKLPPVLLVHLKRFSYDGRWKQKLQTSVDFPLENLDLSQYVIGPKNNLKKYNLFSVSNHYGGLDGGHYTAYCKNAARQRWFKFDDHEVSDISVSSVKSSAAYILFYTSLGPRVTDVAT
Outline: as §1

[9] = molecular target: USP9X (UniProt Q93008)
Chain of USP9X (Q93008 whole entry): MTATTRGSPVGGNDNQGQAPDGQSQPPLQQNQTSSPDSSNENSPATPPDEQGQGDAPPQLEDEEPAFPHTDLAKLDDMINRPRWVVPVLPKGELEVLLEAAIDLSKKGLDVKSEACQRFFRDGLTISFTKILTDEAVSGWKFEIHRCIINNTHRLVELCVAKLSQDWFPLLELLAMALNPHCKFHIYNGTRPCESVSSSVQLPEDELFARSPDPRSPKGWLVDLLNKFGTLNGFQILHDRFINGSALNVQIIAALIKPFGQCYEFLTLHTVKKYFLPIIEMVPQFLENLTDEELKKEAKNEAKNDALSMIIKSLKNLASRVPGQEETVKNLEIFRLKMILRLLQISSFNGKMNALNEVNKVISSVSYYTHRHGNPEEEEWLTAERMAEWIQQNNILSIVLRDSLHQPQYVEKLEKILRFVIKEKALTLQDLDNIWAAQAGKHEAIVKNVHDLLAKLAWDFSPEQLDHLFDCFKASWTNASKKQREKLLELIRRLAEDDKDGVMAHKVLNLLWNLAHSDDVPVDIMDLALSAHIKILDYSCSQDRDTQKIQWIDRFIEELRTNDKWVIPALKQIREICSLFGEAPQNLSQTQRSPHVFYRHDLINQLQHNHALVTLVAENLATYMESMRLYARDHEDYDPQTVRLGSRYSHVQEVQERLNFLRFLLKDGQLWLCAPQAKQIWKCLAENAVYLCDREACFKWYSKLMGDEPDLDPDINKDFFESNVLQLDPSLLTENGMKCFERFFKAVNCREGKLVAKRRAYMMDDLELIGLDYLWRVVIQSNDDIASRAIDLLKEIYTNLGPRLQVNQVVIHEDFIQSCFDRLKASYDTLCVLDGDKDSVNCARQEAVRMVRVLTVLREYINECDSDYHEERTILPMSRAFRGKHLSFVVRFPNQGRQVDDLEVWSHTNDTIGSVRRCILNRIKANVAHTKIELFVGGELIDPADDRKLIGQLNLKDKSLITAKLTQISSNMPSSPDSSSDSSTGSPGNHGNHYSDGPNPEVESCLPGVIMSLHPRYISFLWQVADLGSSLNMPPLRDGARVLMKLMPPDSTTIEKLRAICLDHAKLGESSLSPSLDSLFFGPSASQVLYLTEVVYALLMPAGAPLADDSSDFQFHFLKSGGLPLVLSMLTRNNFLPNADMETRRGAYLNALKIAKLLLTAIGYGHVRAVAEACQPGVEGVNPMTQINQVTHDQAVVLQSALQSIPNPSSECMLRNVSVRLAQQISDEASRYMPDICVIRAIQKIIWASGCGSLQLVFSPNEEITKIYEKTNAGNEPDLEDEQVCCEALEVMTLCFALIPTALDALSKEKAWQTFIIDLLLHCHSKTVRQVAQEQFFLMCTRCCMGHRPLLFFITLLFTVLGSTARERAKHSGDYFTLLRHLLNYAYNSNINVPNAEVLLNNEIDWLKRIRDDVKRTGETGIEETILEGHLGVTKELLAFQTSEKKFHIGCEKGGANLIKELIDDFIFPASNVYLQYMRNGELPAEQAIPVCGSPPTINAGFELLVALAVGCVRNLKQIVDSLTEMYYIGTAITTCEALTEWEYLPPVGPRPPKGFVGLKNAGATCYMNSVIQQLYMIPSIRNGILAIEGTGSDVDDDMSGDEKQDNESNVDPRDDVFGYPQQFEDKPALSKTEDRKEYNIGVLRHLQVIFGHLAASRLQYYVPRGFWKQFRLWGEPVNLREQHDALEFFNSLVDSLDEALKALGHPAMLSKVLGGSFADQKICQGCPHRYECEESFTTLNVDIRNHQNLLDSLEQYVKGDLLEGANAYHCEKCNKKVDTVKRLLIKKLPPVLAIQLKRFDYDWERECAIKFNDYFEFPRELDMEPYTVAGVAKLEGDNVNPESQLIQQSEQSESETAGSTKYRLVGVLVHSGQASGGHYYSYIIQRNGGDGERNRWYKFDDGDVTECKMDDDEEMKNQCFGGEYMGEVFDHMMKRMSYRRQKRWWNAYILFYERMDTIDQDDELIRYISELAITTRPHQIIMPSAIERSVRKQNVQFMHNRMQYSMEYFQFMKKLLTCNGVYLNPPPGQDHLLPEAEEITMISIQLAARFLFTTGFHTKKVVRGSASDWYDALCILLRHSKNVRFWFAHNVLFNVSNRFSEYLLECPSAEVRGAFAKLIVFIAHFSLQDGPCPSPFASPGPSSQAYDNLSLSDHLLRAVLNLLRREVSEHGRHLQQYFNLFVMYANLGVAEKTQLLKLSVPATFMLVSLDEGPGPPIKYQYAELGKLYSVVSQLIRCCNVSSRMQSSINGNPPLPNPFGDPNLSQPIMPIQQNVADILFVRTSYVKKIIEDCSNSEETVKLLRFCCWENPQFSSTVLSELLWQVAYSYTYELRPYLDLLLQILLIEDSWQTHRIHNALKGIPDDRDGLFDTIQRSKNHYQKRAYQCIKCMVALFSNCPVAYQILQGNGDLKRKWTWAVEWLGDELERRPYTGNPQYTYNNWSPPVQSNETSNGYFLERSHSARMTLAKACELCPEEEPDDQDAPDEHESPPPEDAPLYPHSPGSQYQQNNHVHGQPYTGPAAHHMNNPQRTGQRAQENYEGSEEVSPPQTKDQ
Outline: as §1

[10] = molecular target: UniProt O00487
Chain of UniProt O00487 (O00487 whole entry): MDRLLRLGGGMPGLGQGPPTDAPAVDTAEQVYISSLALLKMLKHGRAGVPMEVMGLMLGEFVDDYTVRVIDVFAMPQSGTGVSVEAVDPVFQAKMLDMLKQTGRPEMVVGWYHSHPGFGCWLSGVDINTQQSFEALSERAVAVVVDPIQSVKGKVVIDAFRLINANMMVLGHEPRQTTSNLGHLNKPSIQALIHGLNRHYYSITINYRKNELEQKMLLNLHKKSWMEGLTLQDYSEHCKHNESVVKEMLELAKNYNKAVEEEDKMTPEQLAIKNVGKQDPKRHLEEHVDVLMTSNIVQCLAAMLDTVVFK
Outline: as §1

Measured: log2 ratio of Biotin-Ahx-Ub-VS probe labelling

O=C(CCl)N1CC2(CCOCC2)C1
inactive: [1] -0.145 | [2] 0.00462 | [3] 0.0373 | [4] -0.152 | [5] 0.362 | [6] 0.355 | [7] -0.055 | [8] 0.147 | [9] -0.238 | [10] -0.0916
